Records with an inconclusive call do not appear. Active and inactive are the calls of the source. How the source made its calls: active means hit-call score of the fitted dose curve at least 0.9, where 1 is the maximum; inconclusive means response in the unintended direction; inactive means score below 0.9.

The test in a line: ACEA_ER_AUC_viability: ACEA Biosciences xCELLigence Real-Time Cell Analysis on Estrogen Receptor Agonism for Viability (AID 2283782).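 Further: continuous compound exposure with impedance area under curve over 80 h.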 As for the experimental part: ACEA_ER is a cell-based, single-readout assay that uses T47D, a human breast cell line, with measurements taken at 80 hours after chemical dosing in a 96-well plate, although TO2 (mc0.srcf) used a 384-well plate. Differences in plate size can be ignored given data normalization.ACEA_ER_AUC_viability is one of two assay component(s) measured or calculated from the ACEA_ER assay. It is designed to make measurements of real-time cell-growth kinetics, a form of growth reporter, as detected with electrical impedance signals by Real-Time Cell Electrode Sensor (RT-CES) technology.Data from the assay component ACEA_ER_AUC_viability was analyzed in the positive analysis fitting direction relative to DMSO as the negative control and baseline of activity. Using a type of growth reporter, loss-of-signal activity can be used to understand changes in the viability. Furthermore, this assay endpoint can be referred to as a secondary readout, because this assay has produced multiple assay endpoints where this one serves a viability function. To generalize the intended target to other relatable targets, this assay endpoint is annotated to the cell cycle intended target family, where the subfamily is cytotoxicity.
The xCELLigence system Multi-E-Plate stations were used to measure the time-dependent response to chemicals. Each compound was tested in an eight-point, 1:4 serial dilution series starting at a maximum final concentration of 100 uM. A maximum starting concentration of 0.5% DMSO was present in the 100 uM chemical samples and was diluted along with the test article dilution series. The screen was performed in biological duplicate using two separate, 96-well, E-Plates 96 for each dilution series (n = 2). Positive controls (MG132 and E2) and a negative control (assay media) were tested in quadruplicate on each testing plate. Then, 0.5% and 0.125% DMSO were tested in duplicates in each plate to serve as solvent controls for the 2 highest concentrations of testing compounds: 100 uM and 25 uM. Reference compounds were tested with 8 concentrations with 1:5 serial dilutions. All screening was carried out by ACEA Biosciences, Inc. (San Diego, CA). T-47D cells purchased from ATCC were maintained in RPMI1640 media supplemented with 10% characterized fetal bovine serum (FBS). Before screening, T-47D cells were preconditioned in assay medium: phenol red-free RPMI1640 supplemented with 10% charcoal-stripped FBS. Cells were then detached and seeded in E-Plates 96 in assay medium. After overnight monitoring of growth once every hour, compounds were added to […] cells and remained in the medium until the end of the experiment. Cellular responses were then recorded once every 5 min for the first 5 h, and once every hour for an additional 100 h.
`CN[C@H]1CC[C@@H](c2ccc(Cl)c(Cl)c2)c2ccc(S(N)(=O)=O)cc21`: the AC50 is 10.9 µM (active).

Consider `CCOc1ccc2c(c1)C(C)=CC(C)(C)N2`, for which the result was inactive. Regarding `O=C(N[C@@H](Cc1ccccc1)[C@@H](O)C(=O)N1C[C@@H](O)[C@@H](O)C1)c1cc2cc(Cl)ccc2[nH]1`, the concentration at half-maximal activity (AC50) is 55.2 µM (active). As for `Cc1cccc(C)c1O`, the call was inactive. In the case of `Nc1nc(N)c2nc(CNc3ccc(C(=O)N[C@@H](CCC(=O)O)C(=O)O)cc3)cnc2n1`, the AC50 is 40.1 µM (active). For the compound `CCNc1cccc(C)c1`, the compound was called inactive. Same read-out and setting: the value for `Cc1ccc(C)c(O)c1C` was “inactive”; that for `COc1cc(/C=C/C(=O)CC(=O)/C=C/c2ccc(O)c(OC)c2)ccc1O` was “inactive”. With `FC(F)(F)C(F)(F)C(F)(F)C(F)(F)C(F)(F)C(F)(F)CCI`, the result was inactive. Take `CCCCC(CC)COC(=O)CC(C(=O)OCC(CC)CCCC)S(=O)(=O)O` (centres undefined): the half-maximal activity concentration (AC50) was 67.3 µM (active). Take `Cc1nc(-c2ccc3c(c2)CCN(CCC2CCC(NC(=O)/C=C/c4ccc(F)cc4)CC2)CC3)no1` (centres undefined): the outcome was inactive. As for `COc1cc(-c2nc(NC(=O)c3cc4cc(C)cc(C)c4n3CC(=O)O)sc2CCC2CCCCC2)c(OC)cc1Cl`, the AC50 is 11.4 µM (active). On the same count and under the same terms, the value for `CN1CCN(Cc2cc(-c3ccc4[nH]c(=O)oc4c3)co2)[C@@H](c2ccc(F)cc2)C1` was 50.8 µM (active); that for `COc1ccc(S(=O)(=O)N2C(=O)[C@@](c3ccccc3OC)(N3C[C@H](O)C[C@H]3C(=O)N(C)C)c3cc(Cl)ccc32)c(OC)c1` was 24.3 µM (active). On the same count and under the same terms, the value for `C1CCC(SSC2CCCCC2)CC1` was 92.3 µM (active). In the case of `Cc1oc(-c2ccccc2)nc1CCOc1cccc2c1ccn2CCC(=O)O`, the compound was classed as inactive. The same measure, in the same setting: the value for `Clc1cc(Cl)c(Cl)cc1Cl` was “inactive”. Still for that read-out and setting: next, `Cc1ccc(Cl)cc1`: “inactive”. Take `Oc1ccc2c(c1)OC[C@@H](N1CCC(O)(c3ccc(F)cc3)CC1)[C@H]2O`: the outcome was inactive. Regarding `Cc1cc(=O)[nH]c(=S)[nH]1`, the compound was called inactive.

Take `CNC(=O)[C@H]1O[C@@H](n2cnc3c(NCc4cc(Cl)ccc4OCc4cc(C)no4)ncnc32)[C@H](O)[C@@H]1N`: the outcome was inactive.

On to `CC1=C(/C=C/C(C)=C/C=C/C(C)=C/CO)C(C)(C)CCC1`, for which the result was inactive. Still for that read-out and setting: the value for `Cc1ccc(C(C)C)c(O)c1` was “inactive”.

Turning to `Nc1ccccc1N`, the compound was called inactive. The same measure, in the same setting: next, `CCCCCCC(=O)OCC`: “inactive”; `COc1cccc2c1C(=O)c1c(O)c3c(c(O)c1C2=O)C[C@@](O)(C(=O)CO)C[C@@H]3O[C@H]1C[C@H](N)[C@H](O)[C@H](C)O1`: “inactive”.

For the compound `COc1ccc(C)cc1N`, the result was inactive. Same read-out and setting: next, `CC(=O)OC/C=C(\C)CCC=C(C)C`: “inactive”. For `CNCc1cc(F)ccc1Oc1ccc(Cl)c(Cl)c1`, the AC50 is 29.9 µM (active).

Broadly, the AC50 is the concentration at which the activity in the assay is half-maximal.
